This passage reports binding signal results from PMC7862700, “An all-to-all approach to the identification of sequence-specific readers for epigenetic DNA modifications on cytosine”.

What all share (test): DAPPL (digital affinity profiling via proximity ligation, sequencing); 10 mM Tris-HCl pH 7.5, 50 mM NaCl, 1 mM DTT, 4% glycerol, room temperature, 30 min; GST-TFs on glutathione beads, 16-mer random dsDNA library, 0.1% formaldehyde crosslink after washing; high values mean tight binding
Common to all, as to settings: protein: recombinant; tags: N-terminal GST; dsDNA, one strand shown

One assay has as its target T1, ERF (Homo sapiens, UniProt P50548 1-548).
T1 sequence: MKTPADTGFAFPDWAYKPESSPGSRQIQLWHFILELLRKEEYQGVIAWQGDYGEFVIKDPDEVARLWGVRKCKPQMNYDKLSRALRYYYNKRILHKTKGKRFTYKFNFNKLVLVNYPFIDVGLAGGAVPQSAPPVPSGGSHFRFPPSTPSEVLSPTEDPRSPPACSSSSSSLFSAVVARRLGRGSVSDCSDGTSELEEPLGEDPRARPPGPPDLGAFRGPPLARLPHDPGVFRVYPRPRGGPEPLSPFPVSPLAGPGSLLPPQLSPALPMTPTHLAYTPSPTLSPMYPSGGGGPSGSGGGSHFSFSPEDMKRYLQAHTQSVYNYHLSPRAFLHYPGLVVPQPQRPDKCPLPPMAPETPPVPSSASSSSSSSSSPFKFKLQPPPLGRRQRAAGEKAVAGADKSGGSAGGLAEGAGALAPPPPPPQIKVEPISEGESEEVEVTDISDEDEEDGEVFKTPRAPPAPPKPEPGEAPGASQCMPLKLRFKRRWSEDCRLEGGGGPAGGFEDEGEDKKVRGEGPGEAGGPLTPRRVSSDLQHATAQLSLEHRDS
A digest of the protocol:
(§1)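 Beads coated with glutathione captured GST-fused human transcription factors that had been expressed in yeast, and the factors were then given DNA barcodes and pooled with a tag-only sample. The pools were incubated with 200 nmole of a random double-stranded 16-mer DNA library in Tris/NaCl/DTT/glycerol buffer for 30 min at room temperature, washed, crosslinked with 0.1% formaldehyde and proximity-ligated with BsaI/T4 ligase at 37 °C for 1 h. PCR amplification and Illumina NextSeq500 sequencing came last. Binding signal is each hexamer's read frequency for a factor divided by its frequency for the tag-only sample.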

The target in a further assay is T2, ETV3L (Homo sapiens, UniProt Q6ZN32 1-361).
T2 sequence: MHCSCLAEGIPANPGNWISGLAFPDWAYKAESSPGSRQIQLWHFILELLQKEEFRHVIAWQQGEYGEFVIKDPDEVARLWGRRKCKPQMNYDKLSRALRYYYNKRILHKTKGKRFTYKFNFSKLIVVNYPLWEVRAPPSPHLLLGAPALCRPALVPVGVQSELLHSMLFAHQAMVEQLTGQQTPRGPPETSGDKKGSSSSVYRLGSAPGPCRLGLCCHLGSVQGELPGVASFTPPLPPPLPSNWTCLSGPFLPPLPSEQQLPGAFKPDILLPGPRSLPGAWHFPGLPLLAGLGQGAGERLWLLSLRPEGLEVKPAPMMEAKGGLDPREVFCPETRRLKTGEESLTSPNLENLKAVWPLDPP
In outline:
as §1

For the next assay, the target named is T3, ETS2 (Homo sapiens, UniProt P15036 1-469).
T3 sequence: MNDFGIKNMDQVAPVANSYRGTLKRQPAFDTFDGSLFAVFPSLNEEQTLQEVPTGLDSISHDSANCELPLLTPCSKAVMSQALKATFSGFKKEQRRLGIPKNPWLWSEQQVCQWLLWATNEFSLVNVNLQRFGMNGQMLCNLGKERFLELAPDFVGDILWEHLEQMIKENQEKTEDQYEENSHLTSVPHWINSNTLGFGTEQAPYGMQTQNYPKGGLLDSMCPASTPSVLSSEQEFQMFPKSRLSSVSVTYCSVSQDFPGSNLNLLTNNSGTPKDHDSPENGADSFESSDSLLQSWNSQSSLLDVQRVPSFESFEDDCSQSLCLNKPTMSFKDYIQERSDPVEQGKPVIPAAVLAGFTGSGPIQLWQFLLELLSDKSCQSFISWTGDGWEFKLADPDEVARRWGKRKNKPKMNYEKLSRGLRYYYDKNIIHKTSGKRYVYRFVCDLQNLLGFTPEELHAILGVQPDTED
In outline: as §1

Another assay concerns the target T4, SPDEF (Homo sapiens, UniProt O95238 1-335).
T4 sequence: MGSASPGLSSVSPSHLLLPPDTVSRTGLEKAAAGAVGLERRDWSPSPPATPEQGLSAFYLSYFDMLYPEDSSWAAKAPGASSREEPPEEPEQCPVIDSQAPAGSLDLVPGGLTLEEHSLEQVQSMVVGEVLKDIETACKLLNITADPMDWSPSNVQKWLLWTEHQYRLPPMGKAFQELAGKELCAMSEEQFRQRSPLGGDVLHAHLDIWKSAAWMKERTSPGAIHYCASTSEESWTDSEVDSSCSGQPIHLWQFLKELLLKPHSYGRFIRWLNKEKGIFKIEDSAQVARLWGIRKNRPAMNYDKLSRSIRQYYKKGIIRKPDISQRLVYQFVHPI
A digest of the protocol: as §1

The next assay concerns the target T5, ETV7 (Homo sapiens, UniProt Q9Y603 1-341).
T5 sequence: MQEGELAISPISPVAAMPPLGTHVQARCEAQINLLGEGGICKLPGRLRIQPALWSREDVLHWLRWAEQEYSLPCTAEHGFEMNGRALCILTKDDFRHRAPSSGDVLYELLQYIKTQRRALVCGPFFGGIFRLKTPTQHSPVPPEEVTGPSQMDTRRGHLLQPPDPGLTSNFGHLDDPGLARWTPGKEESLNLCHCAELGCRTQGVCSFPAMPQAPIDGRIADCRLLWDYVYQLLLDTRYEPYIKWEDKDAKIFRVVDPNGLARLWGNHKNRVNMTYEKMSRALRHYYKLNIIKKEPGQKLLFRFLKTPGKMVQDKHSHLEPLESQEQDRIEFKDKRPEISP
A digest of the protocol:
as §1

The target in the next assay is T6, ELF5 (Homo sapiens, UniProt Q9UKW6-2 1-255).
T6 sequence: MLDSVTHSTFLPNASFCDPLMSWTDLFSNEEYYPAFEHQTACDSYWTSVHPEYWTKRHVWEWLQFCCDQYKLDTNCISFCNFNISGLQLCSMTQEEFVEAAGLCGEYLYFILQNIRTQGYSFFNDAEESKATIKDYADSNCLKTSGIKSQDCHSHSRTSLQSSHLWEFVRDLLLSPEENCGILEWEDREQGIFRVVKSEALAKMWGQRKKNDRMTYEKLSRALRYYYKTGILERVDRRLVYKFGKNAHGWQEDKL
A digest of the protocol:
as §1

The next assay has as its target T7, ETV3 (Homo sapiens, UniProt P41162-2 1-143).
T7 sequence: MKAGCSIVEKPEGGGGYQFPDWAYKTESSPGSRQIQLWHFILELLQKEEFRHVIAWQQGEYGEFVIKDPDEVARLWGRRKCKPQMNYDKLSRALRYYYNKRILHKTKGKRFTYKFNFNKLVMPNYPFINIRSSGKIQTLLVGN
In outline: as §1

In the next assay the target is ETV6 (Homo sapiens, UniProt P41212 1-452). In outline:
as §1

Sequence of ETV6 (P41212 whole entry): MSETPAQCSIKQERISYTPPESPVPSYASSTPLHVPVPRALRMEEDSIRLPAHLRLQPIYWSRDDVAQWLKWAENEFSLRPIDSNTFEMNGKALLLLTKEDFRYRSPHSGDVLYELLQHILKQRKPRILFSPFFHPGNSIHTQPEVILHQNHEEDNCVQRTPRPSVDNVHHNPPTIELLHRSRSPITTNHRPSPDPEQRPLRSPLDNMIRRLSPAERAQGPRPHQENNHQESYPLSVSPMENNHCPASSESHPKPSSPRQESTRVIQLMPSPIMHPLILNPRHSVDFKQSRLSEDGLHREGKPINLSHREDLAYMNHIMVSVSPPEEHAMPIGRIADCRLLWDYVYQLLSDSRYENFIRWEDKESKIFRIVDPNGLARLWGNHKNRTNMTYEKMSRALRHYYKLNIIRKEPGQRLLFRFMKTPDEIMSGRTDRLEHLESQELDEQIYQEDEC

Regarding CAATGC, the binding signal in the assay with ERF was 1.08 fold enrichment (6-mer frequency, TF over GST control); with ETV3L, 1.15 fold enrichment (6-mer frequency, TF over GST control); with ETS2, 1.15 fold enrichment (6-mer frequency, TF over GST control); in the assay with SPDEF, 1.2 fold enrichment (6-mer frequency, TF over GST control); with ETV7, 1.24 fold enrichment (6-mer frequency, TF over GST control); in the assay with ELF5, 1.13 fold enrichment (6-mer frequency, TF over GST control). The binding signal was 1.2 fold enrichment (6-mer frequency, TF over GST control) with ETV3 and 1.24 fold enrichment (6-mer frequency, TF over GST control) with ETV6.
For CGGTTT, the binding signal with ERF is 1.23 fold enrichment (6-mer frequency, TF over GST control); with ETV3L, 1.14 fold enrichment (6-mer frequency, TF over GST control); in the assay with ETS2, 1.2 fold enrichment (6-mer frequency, TF over GST control); with SPDEF it was 1.36 fold enrichment (6-mer frequency, TF over GST control); with ETV7 it was 1.2 fold enrichment (6-mer frequency, TF over GST control); with ELF5, 1.31 fold enrichment (6-mer frequency, TF over GST control). Besides, the binding signal with ETV3 is 1.22 fold enrichment (6-mer frequency, TF over GST control); in the assay with ETV6, 1.23 fold enrichment (6-mer frequency, TF over GST control).
Regarding TGTTTG, the binding signal with ERF was 1.4 fold enrichment (6-mer frequency, TF over GST control); in the assay with ETV3L it was 1.35 fold enrichment (6-mer frequency, TF over GST control); in the assay with ETS2, 1.32 fold enrichment (6-mer frequency, TF over GST control); in the assay with SPDEF it was 1.25 fold enrichment (6-mer frequency, TF over GST control); with ETV7 it was 1.39 fold enrichment (6-mer frequency, TF over GST control); with ELF5 it was 1.29 fold enrichment (6-mer frequency, TF over GST control). The binding signal was 1.35 fold enrichment (6-mer frequency, TF over GST control) with ETV3 and 1.41 fold enrichment (6-mer frequency, TF over GST control) with ETV6.
Consider GAATAC, for which the binding signal in the assay with ERF is 1.11 fold enrichment (6-mer frequency, TF over GST control); in the assay with ETV3L, 1.01 fold enrichment (6-mer frequency, TF over GST control); with ETS2 it was 1.02 fold enrichment (6-mer frequency, TF over GST control); in the assay with SPDEF, 1 fold enrichment (6-mer frequency, TF over GST control); with ETV7, 1.01 fold enrichment (6-mer frequency, TF over GST control); with ELF5 it was 1.03 fold enrichment (6-mer frequency, TF over GST control). In addition, the binding signal in the assay with ETV3 is 1.07 fold enrichment (6-mer frequency, TF over GST control); with ETV6 it was 1.03 fold enrichment (6-mer frequency, TF over GST control).
Consider ACCGGA, for which the binding signal is 2.82 fold enrichment (6-mer frequency, TF over GST control) in the assay with ERF; 2.97 fold enrichment (6-mer frequency, TF over GST control) with ETV3L; 3.14 fold enrichment (6-mer frequency, TF over GST control) with ETS2; 4.52 fold enrichment (6-mer frequency, TF over GST control) with SPDEF; 2.74 fold enrichment (6-mer frequency, TF over GST control) with ETV7; 3.2 fold enrichment (6-mer frequency, TF over GST control) in the assay with ELF5. Besides, the binding signal with ETV3 was 3.45 fold enrichment (6-mer frequency, TF over GST control); with ETV6, 3.16 fold enrichment (6-mer frequency, TF over GST control).
Turning to CACTAC, the binding signal was 1.33 fold enrichment (6-mer frequency, TF over GST control) in the assay with ERF; 1.29 fold enrichment (6-mer frequency, TF over GST control) with ETV3L; 1.31 fold enrichment (6-mer frequency, TF over GST control) with ETS2; 1.14 fold enrichment (6-mer frequency, TF over GST control) in the assay with SPDEF; 1.27 fold enrichment (6-mer frequency, TF over GST control) in the assay with ETV7; 1.26 fold enrichment (6-mer frequency, TF over GST control) with ELF5. Moreover, the binding signal with ETV3 is 1.26 fold enrichment (6-mer frequency, TF over GST control); with ETV6 it was 1.24 fold enrichment (6-mer frequency, TF over GST control).
For the sequence CGCTTA, the binding signal with ERF was 1.31 fold enrichment (6-mer frequency, TF over GST control); with ETV3L it was 1.3 fold enrichment (6-mer frequency, TF over GST control); with ETS2 it was 1.25 fold enrichment (6-mer frequency, TF over GST control); with SPDEF, 1.3 fold enrichment (6-mer frequency, TF over GST control); in the assay with ETV7, 1.31 fold enrichment (6-mer frequency, TF over GST control); with ELF5, 1.19 fold enrichment (6-mer frequency, TF over GST control). Further, the binding signal with ETV3 was 1.34 fold enrichment (6-mer frequency, TF over GST control); in the assay with ETV6, 1.11 fold enrichment (6-mer frequency, TF over GST control).
In the case of ACTCAT, the binding signal in the assay with ERF is 1.39 fold enrichment (6-mer frequency, TF over GST control); with ETV3L, 1.26 fold enrichment (6-mer frequency, TF over GST control); with ETS2, 1.29 fold enrichment (6-mer frequency, TF over GST control); with SPDEF, 1.24 fold enrichment (6-mer frequency, TF over GST control); with ETV7 it was 1.27 fold enrichment (6-mer frequency, TF over GST control); with ELF5, 1.32 fold enrichment (6-mer frequency, TF over GST control). Further, the binding signal with ETV3 was 1.3 fold enrichment (6-mer frequency, TF over GST control); with ETV6, 1.31 fold enrichment (6-mer frequency, TF over GST control).
